In PMC7862700, “An all-to-all approach to the identification of sequence-specific readers for epigenetic DNA modifications on cytosine”:

How the values were obtained:
Assay in all cases: DAPPL (digital affinity profiling via proximity ligation, sequencing); 10 mM Tris-HCl pH 7.5, 50 mM NaCl, 1 mM DTT, 4% glycerol, room temperature, 30 min; GST-TFs on glutathione beads, 16-mer random dsDNA library, 0.1% formaldehyde crosslink after washing; high values mean tight binding
FEV = molecular target: T1, FEV (Homo sapiens, UniProt Q99581 1-238); conditions: protein: recombinant; tags: N-terminal GST; dsDNA, one strand shown
T1 sequence: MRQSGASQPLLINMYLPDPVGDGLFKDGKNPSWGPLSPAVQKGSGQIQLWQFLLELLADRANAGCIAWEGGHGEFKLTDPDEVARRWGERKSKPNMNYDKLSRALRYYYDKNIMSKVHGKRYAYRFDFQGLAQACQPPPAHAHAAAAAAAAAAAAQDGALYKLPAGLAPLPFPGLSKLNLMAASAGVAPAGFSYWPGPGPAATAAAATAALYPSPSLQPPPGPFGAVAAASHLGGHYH
How it was run: (§1)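 After expression in yeast as GST fusions, human transcription factors were bound to glutathione beads, DNA-barcoded and mixed with a tag-only sample. The pools were incubated with 200 nmole of a 16-mer random double-stranded DNA library in Tris/NaCl/DTT/glycerol buffer (30 min, room temperature), washed and crosslinked with 0.1% formaldehyde. Proximity ligation with BsaI/T4 ligase ran for 1 h at 37 °C, before PCR amplification and sequencing on an Illumina NextSeq500. Binding signal is a hexamer's read frequency for a factor divided by its frequency for the tag-only sample.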

ETV5 = ETV5 (Homo sapiens, UniProt P41161 1-510); conditions: protein: recombinant; tags: N-terminal GST; dsDNA, one strand shown
How it was run: as §1

HSF1 = HSF1 (Homo sapiens, UniProt Q00613 1-529); conditions: protein: recombinant; tags: N-terminal GST; chain copies: 3; dsDNA, one strand shown
How it was run: as §1

SPIC = molecular target: T2, SPIC (Homo sapiens, UniProt Q8N5J4 1-248); conditions: protein: recombinant; tags: N-terminal GST; dsDNA, one strand shown
T2 sequence: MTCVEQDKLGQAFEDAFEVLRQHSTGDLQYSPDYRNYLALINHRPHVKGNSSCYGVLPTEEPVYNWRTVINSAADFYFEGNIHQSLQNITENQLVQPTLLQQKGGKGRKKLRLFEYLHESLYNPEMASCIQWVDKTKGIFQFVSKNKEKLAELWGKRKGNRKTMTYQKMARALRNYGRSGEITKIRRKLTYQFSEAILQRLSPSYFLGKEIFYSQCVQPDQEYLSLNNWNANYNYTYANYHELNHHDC
How it was run: as §1

ELF4 = ELF4 (Homo sapiens, UniProt Q99607 1-663); conditions: protein: recombinant; tags: N-terminal GST; dsDNA, one strand shown
How it was run: as §1

ELK4 = molecular target: T3, ELK4 (Homo sapiens, UniProt P28324-2 1-405); conditions: protein: recombinant; tags: N-terminal GST; dsDNA, one strand shown
T3 sequence: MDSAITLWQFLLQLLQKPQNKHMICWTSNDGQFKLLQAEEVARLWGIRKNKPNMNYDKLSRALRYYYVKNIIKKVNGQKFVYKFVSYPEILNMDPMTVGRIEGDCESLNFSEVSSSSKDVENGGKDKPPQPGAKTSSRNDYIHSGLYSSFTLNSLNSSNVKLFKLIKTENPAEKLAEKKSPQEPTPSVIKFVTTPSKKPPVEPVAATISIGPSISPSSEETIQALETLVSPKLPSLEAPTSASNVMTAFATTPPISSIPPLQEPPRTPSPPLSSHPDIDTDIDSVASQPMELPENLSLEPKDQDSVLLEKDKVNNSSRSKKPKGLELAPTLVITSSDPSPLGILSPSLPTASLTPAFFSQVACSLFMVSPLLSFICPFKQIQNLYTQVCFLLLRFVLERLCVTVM
How it was run: as §1

ETV2 = molecular target: T4, ETV2 (Homo sapiens, UniProt O00321 1-342); conditions: protein: recombinant; tags: N-terminal GST; dsDNA, one strand shown
T4 sequence: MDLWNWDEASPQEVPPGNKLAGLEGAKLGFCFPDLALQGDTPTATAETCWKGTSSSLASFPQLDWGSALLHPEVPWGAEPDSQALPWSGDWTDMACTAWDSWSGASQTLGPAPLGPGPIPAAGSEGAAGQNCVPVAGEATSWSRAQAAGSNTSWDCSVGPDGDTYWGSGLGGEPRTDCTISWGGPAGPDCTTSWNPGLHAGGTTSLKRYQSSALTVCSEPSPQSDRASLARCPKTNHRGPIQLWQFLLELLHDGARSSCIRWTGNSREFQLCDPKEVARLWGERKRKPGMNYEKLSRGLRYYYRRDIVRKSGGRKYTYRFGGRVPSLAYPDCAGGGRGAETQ
How it was run: as §1

ELF3 = molecular target: T5, ELF3 (Homo sapiens, UniProt P78545 1-371); conditions: protein: recombinant; tags: N-terminal GST; dsDNA, one strand shown
T5 sequence: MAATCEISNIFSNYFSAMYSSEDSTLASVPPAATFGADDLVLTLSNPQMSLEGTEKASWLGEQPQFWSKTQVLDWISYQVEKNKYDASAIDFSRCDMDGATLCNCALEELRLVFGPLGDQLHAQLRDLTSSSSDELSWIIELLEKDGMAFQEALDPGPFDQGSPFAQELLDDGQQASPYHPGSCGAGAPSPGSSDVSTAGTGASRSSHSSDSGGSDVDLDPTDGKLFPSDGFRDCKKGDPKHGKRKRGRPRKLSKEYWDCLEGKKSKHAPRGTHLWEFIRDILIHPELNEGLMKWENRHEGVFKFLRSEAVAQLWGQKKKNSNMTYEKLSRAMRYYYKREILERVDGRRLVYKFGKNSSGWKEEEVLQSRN
How it was run: as §1

CRX = CRX (Homo sapiens, UniProt O43186 1-299); conditions: protein: recombinant; tags: N-terminal GST; dsDNA, one strand shown
How it was run: as §1

ETV1 = ETV1 (Homo sapiens, UniProt P50549 1-477); conditions: protein: recombinant; tags: N-terminal GST; dsDNA, one strand shown
How it was run: as §1

ERF = molecular target: T6, ERF (Homo sapiens, UniProt P50548 1-548); conditions: protein: recombinant; tags: N-terminal GST; dsDNA, one strand shown
T6 sequence: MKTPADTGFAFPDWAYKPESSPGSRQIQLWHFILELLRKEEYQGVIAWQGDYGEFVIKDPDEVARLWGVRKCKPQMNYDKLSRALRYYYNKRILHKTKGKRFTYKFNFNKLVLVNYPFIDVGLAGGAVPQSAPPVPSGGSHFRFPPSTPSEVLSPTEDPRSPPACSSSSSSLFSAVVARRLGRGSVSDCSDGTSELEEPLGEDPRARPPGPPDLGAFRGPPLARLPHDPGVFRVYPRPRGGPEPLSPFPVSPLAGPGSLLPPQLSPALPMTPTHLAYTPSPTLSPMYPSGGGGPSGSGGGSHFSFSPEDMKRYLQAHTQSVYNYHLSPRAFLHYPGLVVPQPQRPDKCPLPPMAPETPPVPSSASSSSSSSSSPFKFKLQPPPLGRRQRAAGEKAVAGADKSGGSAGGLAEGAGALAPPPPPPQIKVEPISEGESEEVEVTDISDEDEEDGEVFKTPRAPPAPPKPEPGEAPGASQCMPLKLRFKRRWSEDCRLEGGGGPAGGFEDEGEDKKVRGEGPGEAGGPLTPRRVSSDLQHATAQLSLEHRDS
How it was run: as §1

ETV3L = molecular target: T7, ETV3L (Homo sapiens, UniProt Q6ZN32 1-361); conditions: protein: recombinant; tags: N-terminal GST; dsDNA, one strand shown
T7 sequence: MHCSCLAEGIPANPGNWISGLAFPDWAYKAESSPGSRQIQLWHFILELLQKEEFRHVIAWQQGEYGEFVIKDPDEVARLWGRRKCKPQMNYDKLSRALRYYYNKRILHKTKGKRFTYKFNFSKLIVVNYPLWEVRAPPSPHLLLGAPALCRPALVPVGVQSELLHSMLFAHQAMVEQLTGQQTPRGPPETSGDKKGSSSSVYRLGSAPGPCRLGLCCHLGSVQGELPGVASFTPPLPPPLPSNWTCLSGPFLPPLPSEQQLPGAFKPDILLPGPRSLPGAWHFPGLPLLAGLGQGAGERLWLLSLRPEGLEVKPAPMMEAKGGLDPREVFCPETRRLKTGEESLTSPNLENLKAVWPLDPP
How it was run: as §1

ETS2 = molecular target: T8, ETS2 (Homo sapiens, UniProt P15036 1-469); conditions: protein: recombinant; tags: N-terminal GST; dsDNA, one strand shown
T8 sequence: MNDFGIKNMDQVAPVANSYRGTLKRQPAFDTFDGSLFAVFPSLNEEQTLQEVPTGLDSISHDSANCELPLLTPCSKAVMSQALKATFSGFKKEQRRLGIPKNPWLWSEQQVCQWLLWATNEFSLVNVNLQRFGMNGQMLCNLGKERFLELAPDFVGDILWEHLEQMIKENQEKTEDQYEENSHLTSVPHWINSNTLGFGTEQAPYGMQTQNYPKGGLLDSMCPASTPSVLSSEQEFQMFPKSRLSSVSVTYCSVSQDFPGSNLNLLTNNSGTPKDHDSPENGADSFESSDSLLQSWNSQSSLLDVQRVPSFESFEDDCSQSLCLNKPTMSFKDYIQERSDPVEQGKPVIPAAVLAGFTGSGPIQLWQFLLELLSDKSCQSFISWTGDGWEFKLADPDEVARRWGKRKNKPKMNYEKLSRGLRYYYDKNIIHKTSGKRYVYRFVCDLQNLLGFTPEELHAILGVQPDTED
How it was run: as §1

SPDEF = molecular target: T9, SPDEF (Homo sapiens, UniProt O95238 1-335); conditions: protein: recombinant; tags: N-terminal GST; dsDNA, one strand shown
T9 sequence: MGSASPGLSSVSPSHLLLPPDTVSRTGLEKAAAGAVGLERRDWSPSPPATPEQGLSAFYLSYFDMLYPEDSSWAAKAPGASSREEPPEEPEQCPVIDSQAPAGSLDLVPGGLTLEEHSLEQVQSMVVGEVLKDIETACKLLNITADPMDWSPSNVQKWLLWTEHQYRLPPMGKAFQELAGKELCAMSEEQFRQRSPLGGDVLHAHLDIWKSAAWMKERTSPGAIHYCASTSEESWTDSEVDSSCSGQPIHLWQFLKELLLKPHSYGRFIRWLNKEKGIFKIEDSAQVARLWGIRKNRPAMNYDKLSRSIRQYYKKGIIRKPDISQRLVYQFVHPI
How it was run: as §1

ETV7 = molecular target: T10, ETV7 (Homo sapiens, UniProt Q9Y603 1-341); conditions: protein: recombinant; tags: N-terminal GST; dsDNA, one strand shown
T10 sequence: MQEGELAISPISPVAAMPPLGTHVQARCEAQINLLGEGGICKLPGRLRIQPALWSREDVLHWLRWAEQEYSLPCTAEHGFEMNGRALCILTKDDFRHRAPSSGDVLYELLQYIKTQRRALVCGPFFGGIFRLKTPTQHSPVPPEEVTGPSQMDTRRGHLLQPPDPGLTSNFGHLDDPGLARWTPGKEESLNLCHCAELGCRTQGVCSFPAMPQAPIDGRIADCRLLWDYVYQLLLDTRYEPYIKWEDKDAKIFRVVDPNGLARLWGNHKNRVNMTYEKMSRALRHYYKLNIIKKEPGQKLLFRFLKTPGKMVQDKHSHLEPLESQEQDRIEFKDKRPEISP
How it was run: as §1

ELF5 = molecular target: T11, ELF5 (Homo sapiens, UniProt Q9UKW6-2 1-255); conditions: protein: recombinant; tags: N-terminal GST; dsDNA, one strand shown
T11 sequence: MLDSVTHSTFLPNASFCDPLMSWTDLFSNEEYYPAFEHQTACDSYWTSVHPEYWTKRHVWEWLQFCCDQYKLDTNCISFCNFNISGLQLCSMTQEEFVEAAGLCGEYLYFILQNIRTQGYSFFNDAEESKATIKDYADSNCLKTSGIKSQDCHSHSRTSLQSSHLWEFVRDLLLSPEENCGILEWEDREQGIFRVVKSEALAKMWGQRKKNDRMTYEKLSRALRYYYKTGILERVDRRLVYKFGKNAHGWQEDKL
How it was run: as §1

ETV3 = molecular target: T12, ETV3 (Homo sapiens, UniProt P41162-2 1-143); conditions: protein: recombinant; tags: N-terminal GST; dsDNA, one strand shown
T12 sequence: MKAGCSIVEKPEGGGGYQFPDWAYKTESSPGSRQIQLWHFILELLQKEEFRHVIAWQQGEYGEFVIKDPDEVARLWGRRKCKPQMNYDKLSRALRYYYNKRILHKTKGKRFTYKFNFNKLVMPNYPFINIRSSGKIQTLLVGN
How it was run: as §1

ETV6 = ETV6 (Homo sapiens, UniProt P41212 1-452); conditions: protein: recombinant; tags: N-terminal GST; dsDNA, one strand shown
How it was run: as §1

Sequence of ETV5 (P41161 whole entry): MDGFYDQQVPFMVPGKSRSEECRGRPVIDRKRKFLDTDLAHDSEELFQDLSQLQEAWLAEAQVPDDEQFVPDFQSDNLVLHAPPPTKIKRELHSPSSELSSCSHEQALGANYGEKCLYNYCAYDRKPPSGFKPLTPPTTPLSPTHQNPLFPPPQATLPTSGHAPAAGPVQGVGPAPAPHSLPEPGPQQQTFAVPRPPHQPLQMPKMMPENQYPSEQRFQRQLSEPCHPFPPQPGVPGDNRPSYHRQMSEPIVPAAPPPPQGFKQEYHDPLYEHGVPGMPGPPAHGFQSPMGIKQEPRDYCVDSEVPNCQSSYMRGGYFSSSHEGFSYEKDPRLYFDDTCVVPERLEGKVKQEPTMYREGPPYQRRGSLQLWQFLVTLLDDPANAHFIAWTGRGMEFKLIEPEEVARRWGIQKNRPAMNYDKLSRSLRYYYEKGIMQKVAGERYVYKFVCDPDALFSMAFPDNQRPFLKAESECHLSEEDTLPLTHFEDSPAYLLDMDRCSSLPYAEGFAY
Sequence of CRX (O43186 whole entry): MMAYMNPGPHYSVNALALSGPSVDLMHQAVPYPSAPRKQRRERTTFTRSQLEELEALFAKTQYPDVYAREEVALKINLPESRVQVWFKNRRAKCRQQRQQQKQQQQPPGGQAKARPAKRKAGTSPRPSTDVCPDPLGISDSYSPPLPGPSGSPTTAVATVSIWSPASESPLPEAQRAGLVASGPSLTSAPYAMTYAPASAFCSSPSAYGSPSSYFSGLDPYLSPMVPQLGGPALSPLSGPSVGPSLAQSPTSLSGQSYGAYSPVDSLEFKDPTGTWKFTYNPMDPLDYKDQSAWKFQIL
Sequence of ETV1 (P50549 whole entry): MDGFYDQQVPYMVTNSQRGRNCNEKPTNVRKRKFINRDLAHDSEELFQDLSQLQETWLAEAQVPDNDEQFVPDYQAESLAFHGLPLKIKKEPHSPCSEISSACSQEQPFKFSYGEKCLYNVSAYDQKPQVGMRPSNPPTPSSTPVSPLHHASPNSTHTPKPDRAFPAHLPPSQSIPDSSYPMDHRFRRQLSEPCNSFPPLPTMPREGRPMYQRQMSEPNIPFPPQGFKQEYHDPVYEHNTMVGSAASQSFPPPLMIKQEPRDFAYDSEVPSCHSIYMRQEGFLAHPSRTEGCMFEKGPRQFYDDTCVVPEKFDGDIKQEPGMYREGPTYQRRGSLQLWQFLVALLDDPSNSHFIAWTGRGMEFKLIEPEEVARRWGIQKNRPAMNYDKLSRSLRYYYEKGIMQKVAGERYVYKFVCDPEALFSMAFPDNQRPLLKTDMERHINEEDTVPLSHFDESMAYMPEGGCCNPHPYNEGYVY
Sequence of HSF1 (Q00613 whole entry): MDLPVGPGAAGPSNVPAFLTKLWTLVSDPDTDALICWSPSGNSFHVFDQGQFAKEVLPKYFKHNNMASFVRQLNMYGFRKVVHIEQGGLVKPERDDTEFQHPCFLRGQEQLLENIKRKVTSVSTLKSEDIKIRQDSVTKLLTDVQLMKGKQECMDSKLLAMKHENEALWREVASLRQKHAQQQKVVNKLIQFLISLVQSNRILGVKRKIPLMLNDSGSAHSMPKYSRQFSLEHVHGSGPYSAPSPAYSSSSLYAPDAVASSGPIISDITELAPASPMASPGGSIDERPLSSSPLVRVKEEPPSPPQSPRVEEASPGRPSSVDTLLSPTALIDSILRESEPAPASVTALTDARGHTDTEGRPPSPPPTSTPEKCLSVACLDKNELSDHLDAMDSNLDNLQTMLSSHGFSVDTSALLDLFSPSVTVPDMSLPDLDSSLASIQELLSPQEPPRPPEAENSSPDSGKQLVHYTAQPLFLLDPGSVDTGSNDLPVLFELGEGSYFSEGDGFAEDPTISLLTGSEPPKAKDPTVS
Sequence of ETV6 (P41212 whole entry): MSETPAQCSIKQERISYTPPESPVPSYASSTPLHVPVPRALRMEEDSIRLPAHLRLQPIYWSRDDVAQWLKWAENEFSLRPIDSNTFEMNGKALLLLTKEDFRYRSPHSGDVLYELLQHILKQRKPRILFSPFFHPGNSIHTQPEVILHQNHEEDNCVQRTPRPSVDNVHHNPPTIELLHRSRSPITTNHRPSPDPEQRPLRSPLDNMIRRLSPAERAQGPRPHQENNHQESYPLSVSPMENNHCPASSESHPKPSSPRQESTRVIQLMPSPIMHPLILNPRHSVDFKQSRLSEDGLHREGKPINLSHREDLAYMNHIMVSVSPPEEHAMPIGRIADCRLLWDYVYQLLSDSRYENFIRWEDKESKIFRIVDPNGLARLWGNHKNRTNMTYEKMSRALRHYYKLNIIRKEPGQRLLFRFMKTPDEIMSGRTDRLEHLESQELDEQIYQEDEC
Sequence of ELF4 (Q99607 whole entry): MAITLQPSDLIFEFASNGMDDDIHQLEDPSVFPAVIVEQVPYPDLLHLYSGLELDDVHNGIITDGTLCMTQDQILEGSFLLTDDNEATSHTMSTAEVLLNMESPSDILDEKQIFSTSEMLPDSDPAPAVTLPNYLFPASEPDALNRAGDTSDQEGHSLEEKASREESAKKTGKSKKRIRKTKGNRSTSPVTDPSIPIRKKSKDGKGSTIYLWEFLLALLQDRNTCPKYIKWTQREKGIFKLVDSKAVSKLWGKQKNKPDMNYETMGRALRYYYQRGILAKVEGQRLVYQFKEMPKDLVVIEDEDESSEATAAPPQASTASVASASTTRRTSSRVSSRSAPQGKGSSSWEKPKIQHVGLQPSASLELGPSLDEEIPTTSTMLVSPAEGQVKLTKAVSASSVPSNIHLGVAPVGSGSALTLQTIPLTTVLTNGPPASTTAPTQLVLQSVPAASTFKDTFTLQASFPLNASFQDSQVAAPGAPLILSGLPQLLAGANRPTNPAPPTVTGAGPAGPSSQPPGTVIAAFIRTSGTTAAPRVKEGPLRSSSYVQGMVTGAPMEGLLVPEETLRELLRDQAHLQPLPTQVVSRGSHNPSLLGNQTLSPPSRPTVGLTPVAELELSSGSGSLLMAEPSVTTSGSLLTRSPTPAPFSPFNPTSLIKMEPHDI

Sequence: CTTCTT
- binding signal (FEV): 1.48 fold enrichment (6-mer frequency, TF over GST control)
- binding signal (ETV5): 1.59 fold enrichment (6-mer frequency, TF over GST control)
- binding signal (HSF1): 1.84 fold enrichment (6-mer frequency, TF over GST control)
- binding signal (SPIC): 1.61 fold enrichment (6-mer frequency, TF over GST control)
- binding signal (ELF4): 1.6 fold enrichment (6-mer frequency, TF over GST control)
- binding signal (ELK4): 1.58 fold enrichment (6-mer frequency, TF over GST control)
- binding signal (ETV2): 1.53 fold enrichment (6-mer frequency, TF over GST control)
- binding signal (ELF3): 1.45 fold enrichment (6-mer frequency, TF over GST control)
- binding signal (CRX): 1.89 fold enrichment (6-mer frequency, TF over GST control)
- binding signal (ETV1): 1.48 fold enrichment (6-mer frequency, TF over GST control)
- binding signal (ERF): 1.53 fold enrichment (6-mer frequency, TF over GST control)
- binding signal (ETV3L): 1.59 fold enrichment (6-mer frequency, TF over GST control)
- binding signal (ETS2): 1.35 fold enrichment (6-mer frequency, TF over GST control)
- binding signal (SPDEF): 1.54 fold enrichment (6-mer frequency, TF over GST control)
- binding signal (ETV7): 1.44 fold enrichment (6-mer frequency, TF over GST control)
- binding signal (ELF5): 1.65 fold enrichment (6-mer frequency, TF over GST control)
- binding signal (ETV3): 1.6 fold enrichment (6-mer frequency, TF over GST control)
- binding signal (ETV6): 1.64 fold enrichment (6-mer frequency, TF over GST control)
